Reference: the antibiotic and cytotoxicity screens of Wong et al. (2023)
Hit rate of the full screen: of about 39,000 compounds, about 3,300 (8.5%) were called active. What follows is part of a selection rich in actives, with near analogues and random picks from the rest.

System: HepG2
Experiment: cytotoxicity call (relative viability < 0.9)
Settings: 10 µM

| Compound | cytotoxicity call |
| --- | --- |
| C[C@H]1CN([C@@H](C)CO)C(=O)Cc2cc(NS(=O)(=O)c3cccs3)ccc2O[C@H]1CN(C)Cc1ccc(Cl)c(Cl)c1 | active |
| CC(C)N1C[C@H](C)[C@@H](CN(C)Cc2ccc(Oc3ccccc3)cc2)Oc2c(NC(=O)c3ccncc3)cccc2C1=O | inactive |
| O=C(C[C@H]1C[C@@H]2c3cc(NC(=O)NC4CCCC4)ccc3O[C@@H]2[C@@H](CO)O1)NCc1ccc(Oc2ccccc2)cc1 | inactive |
| C[C@@H]1CN([C@@H](C)CO)C(=O)Cc2cc(NC(=O)Cc3cn(C)c4ccccc34)ccc2O[C@H]1CN(C)Cc1ccc(Cl)c(Cl)c1 | inactive |
| C[C@H](CO)N1C[C@H](C)[C@H](CN(C)Cc2ccc(Cl)c(Cl)c2)Oc2ccc(NC(=O)Nc3ccc(F)cc3)cc2CC1=O | active |
| C[C@H]1CN([C@@H](C)CO)C(=O)Cc2cc(NC(=O)C3CC3)ccc2O[C@H]1CN(C)C(=O)Nc1ccccc1 | inactive |
| CC(C)N1C[C@H](C)[C@@H](CN(C)Cc2ccccc2Cl)Oc2c(NC(=O)c3ccncc3)cccc2C1=O | inactive |
| Cc1ccc(S(=O)(=O)Nc2ccc3c(c2)CC(=O)N([C@@H](C)CO)C[C@H](C)[C@H](CN(C)Cc2ccc(-c4ccccc4)cc2)O3)cc1 | inactive |
| C[C@@H]1CN([C@H](C)CO)C(=O)c2cccc(NC(=O)Nc3ccc(C(F)(F)F)cc3)c2O[C@H]1CN(C)C(=O)Nc1ccc(C(F)(F)F)cc1 | inactive |
| CN(C)C1C(O)=C(C(N)=O)C(=O)C2(O)C(O)=C3C(=O)c4c(O)cccc4C(C)(O)C3C(O)C12.Cl (stereo unspecified) | inactive |
| Cc1ccc(S(=O)(=O)Nc2ccc3c(c2)CC(=O)N([C@@H](C)CO)C[C@H](C)[C@@H](CN(C)S(=O)(=O)c2ccccc2)O3)cc1 | inactive |
| C[C@H]1CN([C@@H](C)CO)C(=O)Cc2cc(NC(=O)CCC(F)(F)F)ccc2O[C@@H]1CN(C)S(=O)(=O)c1ccccc1 | inactive |
| Cc1noc(C)c1NC(=O)Nc1ccc2c(c1)CC(=O)N([C@@H](C)CO)C[C@@H](C)[C@H](CN(C)C(=O)Nc1cccc3ccccc13)O2 | active |
| COc1cccc(S(=O)(=O)N2C[C@H](O)COC[C@@H]3O[C@H](CC(=O)N4CCN(c5ccccc5)CC4)CC[C@H]32)c1 | inactive |
| C[C@H](CO)N1C[C@H](C)[C@@H](CN(C)Cc2ccc3c(c2)OCO3)OCCCC[C@H](C)Oc2ccc(NC(=O)Nc3ccc4c(c3)OCO4)cc2C1=O | inactive |
| C[C@@H]1CN([C@@H](C)CO)C(=O)c2cc(NS(=O)(=O)c3cccs3)ccc2O[C@@H](C)CCCCO[C@H]1CN(C)Cc1ccccc1 | active |
| C[C@@H]1CN([C@@H](C)CO)C(=O)Cc2cc(NC(=O)CCCCCC(=O)Nc3ccccc3N)ccc2O[C@@H]1CN(C)C(=O)Nc1ccc(C(F)(F)F)cc1 | inactive |
| Cn1ccnc1C(=O)N[C@@H]1CN(C(N)=O)[C@H]2CCCO[C@@H]12 | inactive |
| COc1ccc(S(=O)(=O)Nc2ccc3c(c2)C(=O)N([C@H](C)CO)C[C@@H](C)[C@@H](CN(C)CC2CC2)O3)cc1 | inactive |
| O=C(C[C@@H]1CC[C@H]2[C@@H](COC[C@H](O)CN2C(=O)Nc2cccc(Cl)c2)O1)NCc1ccccc1F | inactive |
| COc1ccc(CN(C)C[C@H]2OCCCC[C@@H](C)Oc3ccc(NC(=O)c4ccccc4)cc3C(=O)N([C@@H](C)CO)C[C@H]2C)cc1 | inactive |
| O=C(Nc1ccc(C(F)(F)F)cc1)Nc1ccc2c(c1)[C@@H]1C[C@H](CC(=O)N3CCc4ccccc4C3)O[C@@H](CO)[C@@H]1O2 | inactive |

| Compound | cytotoxicity call |
| --- | --- |
| O=C1CN(S(=O)(=O)Cc2ccccc2)C[C@@H]2[C@H](c3ccc(C#Cc4cccc(F)c4)cc3)[C@H](CO)N12 | active |
| Cc1cc(C(=O)Nc2cccc3c2O[C@@H](CN(C)S(=O)(=O)c2cccs2)[C@@H](C)CN([C@@H](C)CO)C3=O)n(C)n1 | inactive |
| CCOC(=O)CC(=O)N1CCSC1COc1ccccc1OC (stereo unspecified) | active |
| CC(C)NCCCC[C@H](NC(=O)[C@H]1CCC(=O)N[C@@H](Cc2ccccc2)C(=O)N[C@H](Cc2ccc(O)cc2)C(=O)N[C@@H](CCCCNC(C)C)C(=O)N[C@H](CCCN=C(N)N)C(=O)N[C@@H](Cc2ccc3ccccc3c2)C(=O)NCC(=O)N1)C(N)=O | inactive |
| S=C1NCN(Cc2ccncc2)CN1 | inactive |
| c1csc(Cn2cccc2)c1 | inactive |
| C[C@@H]1CCCCO[C@H](CN(C)C(=O)CCC(F)(F)F)[C@H](C)CN([C@H](C)CO)C(=O)c2cc(NS(=O)(=O)c3ccc(Cl)cc3)ccc2O1 | inactive |
| CCN(CC)C(=S)SSC(=S)N(CC)CC | active |
| O=C(C[C@@H]1CC[C@@H]2[C@H](COC[C@H](O)CN2CC2CCOCC2)O1)N1CCOCC1 | inactive |
| CCCN(C)C[C@H]1OCCCC[C@H](C)Oc2ccc(NC(=O)Nc3ccc(F)cc3)cc2C(=O)N([C@@H](C)CO)C[C@H]1C | inactive |
| C[C@@H]1CN([C@@H](C)CO)C(=O)c2cc(NS(=O)(=O)c3ccc(Cl)cc3)ccc2O[C@@H](C)CCCCO[C@H]1CN(C)S(=O)(=O)c1ccccc1 | inactive |
| COc1ccccc1C#Cc1ccc2c(c1)O[C@H](CN(C)Cc1cccnc1)[C@@H](C)CN([C@@H](C)CO)S2(=O)=O | inactive |
| CC(=O)N[C@H]1[C@@H](OCc2ccccc2)O[C@H](C(=O)O)[C@@H](OC(C)=O)[C@@H]1OC(C)=O | inactive |
| COc1ccc(COC[C@]23N=C4SCCCN4[C@H](c4ccccc4O2)[C@H]3CO[Si](C)(C)C(C)(C)C)cc1 | active |
| C[C@H](CO)N1C[C@H](C)[C@@H](CN(C)C(=O)c2ccccc2)OCCCC[C@H](C)Oc2ccc(NS(=O)(=O)c3cccs3)cc2C1=O | inactive |
| O=c1cc(-c2ccccc2)ss1 | inactive |
| CC(C)NC(=O)N(C)C[C@H]1Oc2ccc(NS(=O)(=O)c3ccccc3)cc2C(=O)N([C@@H](C)CO)C[C@H]1C | inactive |
| COc1ccc(CN(C)C[C@@H]2OCCCC[C@H](C)Oc3ccc(NC(=O)Nc4cccc5ccccc45)cc3C(=O)N([C@H](C)CO)C[C@@H]2C)cc1 | inactive |
| CC(C)NC(=O)N(C)C[C@@H]1Oc2c(NS(=O)(=O)c3ccc(Cl)cc3)cccc2C(=O)N([C@H](C)CO)C[C@H]1C | inactive |
| CN(C)CCCNC(=O)C[C@@H]1CC[C@@H]2[C@H](COc3ccc(NC(=O)c4ccc5c(c4)OCO5)cc3C(=O)N2C)O1 | inactive |
| C[C@@H]1CCCCO[C@@H](CN(C)C(=O)Nc2ccccc2)[C@H](C)CN([C@@H](C)CO)C(=O)c2cc(NC(=O)Cc3ccccc3)ccc2O1 | inactive |
| CC(C)NC(=O)Nc1ccc2c(c1)C(=O)N([C@H](C)CO)C[C@H](C)[C@H](CN(C)Cc1ccc(C(=O)Nc3ccccc3N)cc1)OCCCC[C@@H](C)O2 | inactive |

| Compound | cytotoxicity call |
| --- | --- |
| CC(C)NC(=O)Nc1cccc2c1O[C@H](CN(C)S(=O)(=O)c1ccccc1)[C@@H](C)CN([C@H](C)CO)C2=O | inactive |
| Cc1noc(C)c1S(=O)(=O)Nc1ccc2c(c1)C(=O)N([C@H](C)CO)C[C@H](C)[C@@H](CN(C)S(=O)(=O)c1c(C)noc1C)O2 | inactive |
| C[C@@H]1CN([C@@H](C)CO)C(=O)Cc2cc(NS(C)(=O)=O)ccc2O[C@@H]1CN(C)Cc1ccc(C(F)(F)F)cc1 | inactive |
| COc1cc2nc(N3CCCN(Cc4ccccc4)CC3)nc(NC3CCN(Cc4ccccc4)CC3)c2cc1OC | active |
| O=C(C[C@@H]1CC[C@@H](NC(=O)c2cccnc2)[C@H](CO)O1)NCCN1CCCCC1 | inactive |
| C[C@H]1CCCCO[C@H](CN(C)Cc2ccc(C(=O)Nc3ccccc3N)cc2)[C@@H](C)CN([C@@H](C)CO)C(=O)c2cc(N(C)C)ccc2O1 | inactive |
| C[C@@H]1CN([C@H](C)CO)C(=O)c2cc(NC(=O)Nc3ccc(C(F)(F)F)cc3)ccc2O[C@@H](C)CCCCO[C@H]1CN(C)C(=O)Nc1ccc(C(F)(F)F)cc1 | active |
| COc1ccc(S(=O)(=O)N(C)C[C@H]2Oc3ccc(NC(=O)c4ccncc4)cc3C(=O)N([C@@H](C)CO)C[C@@H]2C)cc1 | inactive |
| C[C@@H]1CN([C@H](C)CO)C(=O)c2cccc(NS(=O)(=O)c3cn(C)cn3)c2O[C@@H]1CN(C)C(=O)Nc1ccc2c(c1)OCO2 | inactive |
| C[C@@H]1CCCCO[C@@H](CN(C)S(=O)(=O)c2ccc(Cl)cc2)[C@H](C)CN([C@@H](C)CO)C(=O)c2cc(NS(=O)(=O)c3cccs3)ccc2O1 | active |
| Cc1ccccc1[C@@H](c1ncccc1C)N(C)C(=O)C1CCN(CCOc2ccc(Cl)cc2Cl)CC1 | inactive |
| CNC(=O)CN(C#N)c1nc(N(C)C)nc(N(C)C)n1 | inactive |
| COc1ccc(CN(C)C[C@@H]2OCCCC[C@H](C)Oc3ccc(NC(=O)Nc4ccc(OC)cc4)cc3C(=O)N([C@H](C)CO)C[C@@H]2C)cc1 | inactive |
| NC[C@H](c1ccccc1Cl)N1CCOCC1 | inactive |
| COc1ccc(CN(C)C[C@@H]2Oc3ccc(NS(=O)(=O)c4c(C)noc4C)cc3CC(=O)N([C@H](C)CO)C[C@@H]2C)cc1 | inactive |
| Cc1ccc(S[C@]2(C(=O)NCC(F)(F)F)CC(=O)N(Cc3ccccc3)[C@@H]2c2ccc(CO)cc2I)cc1 | inactive |
| Cc1noc(C)c1NC(=O)Nc1ccc2c(c1)C(=O)N([C@H](C)CO)C[C@H](C)[C@@H](CN(C)Cc1ccc(Cl)c(Cl)c1)O2 | inactive |
| CC(=O)On1cc(F)c(=O)[nH]c1=O | active |
| Cc1noc(C)c1S(=O)(=O)Nc1ccc2c(c1)C(=O)N([C@@H](C)CO)C[C@H](C)[C@H](CN(C)C(=O)Nc1ccc3c(c1)OCO3)O2 | inactive |
| Nc1nnc(C(=O)N2CCCCC2)[nH]1 | inactive |
| C[C@H](CO)N1C[C@H](C)[C@@H](CN(C)S(C)(=O)=O)Oc2ccc(NC(=O)Nc3ccc(C(F)(F)F)cc3)cc2CC1=O | inactive |
| C=CC(=O)N1CC[C@@H](Oc2nc(Nc3ccc(N4CCC(N5CCN(C)CC5)CC4)cc3)c(C(N)=O)nc2CC)C1 | active |
